From PubChem BioAssay (NCI)
The panel holds about 83,000 compounds, 20% with a hit somewhere; the sample as a whole holds those more often.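 Single-concentration screen, 48 h exposure, 96-well plates. Endpoint: percent growth. Below 10 = active.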 Unmarked numbers belong to inactive results. Calls of active or inactive are those of the source.

What follows are compounds tested on UO-31 renal (assay: NCI-60 one-dose screen, 48 h (100 = growth as untreated, 0 = no growth, -100 = all killed)). Conditions: 10 µM.

SMILES | growth
CCOC(=O)N/C(=C1/OCCN1C)[P+](c1ccccc1)(c1ccccc1)c1ccccc1 | 87.2%
O=C(NO)c1ccc(CNc2nc(-c3ccccc3)c3ccccc3n2)cc1 | -18.8% (active)
Cc1cc(C)nc(NS(=O)(=O)c2ccc(N/C(N)=N/c3nccc(-c4cccs4)n3)cc2)n1 | 59.1%
COc1cnc2c(c1)C(=O)c1c-2n(CCCNCCO)c(=O)c2cc(OC)c(OC)cc12 | 34%

Each compound was assayed on TK-10 renal in the same assay as above. Conditions: 10 µM.

SMILES | growth
Cc1ccc(C(=O)N/C(=C2/OCCN2C)[P+](c2ccccc2)(c2ccccc2)c2ccccc2)cc1 | 102%
CN(C)c1ccc(/C=C/c2nc3ccccc3c(=O)n2CC(=O)Nc2ccc(Cl)cc2)cc1 | 83.1%
Cc1ccc(CNC(=O)Cc2ccc3c(c2)CN(C2CCC(=O)NC2=O)C3=O)cc1 (stereo unspecified) | 33.2%
Cc1ccn2c(C(=O)c3ccccc3)cc(-c3cc(-c4ccc(N(C)C)cc4)c(C#N)c(N)n3)c2c1 | 85.7%
CCOP(=O)(OCC)O[C@H]1CCC(=O)[C@@H]2[C@H]1[C@H]1C[C@@H]3[C@@]4(C)CCCC(C)(C(=O)OC)[C@@H]4CC[C@@]23C=C1C(C)C (stereo partly specified) | 83.2%
C#CCNC(=O)CCC(=O)OC[C@]12CC[C@@H](C(=C)C)[C@@H]1C1CC[C@@H]3[C@@]4(C)CCCNC(C)(C)[C@@H]4CC[C@@]3(C)[C@]1(C)CC2 (stereo partly specified) | 11.6%
C/C(=N\N=C\c1ccc(N(C)C)cc1)c1ccc2c(c1)Nc1ccccc1S2 | 70.6%
O=C(Nc1ccc(Cl)c([N+](=O)[O-])c1)Nc1ccc(Cl)c([N+](=O)[O-])c1 | 48.3%
COc1ccc(CN2[C@H](C(=O)NCc3ccc(C(=O)NO)cc3)Cc3c([nH]c4ccccc34)[C@H]2C2CC2)cc1 | 53.2%
O=C(NO)c1ccc(CNC(=O)[C@H]2Cc3c([nH]c4ccccc34)[C@H](c3ccc(Cl)cc3)N2)cc1 | 4.19% (active)
O=C(Cn1nc(-c2ccccc2)ccc1=O)NN1C(=O)c2ccccc2C1=O | 105%
OCc1[nH]nc2cc(Nc3ncc4ccc(Br)c(OC5CCC(O)CC5)c4n3)ccc12 (stereo unspecified) | -89.6% (active)
COc1cc2c3c(n(CCCNCCO)c(=O)c2cc1OC)-c1nc2c(cc1C3=O)OCO2 | 85.5%
COc1ccc(CN2[C@H](C(=O)NCCCCCCC(=O)NO)Cc3c([nH]c4ccccc34)[C@H]2C2CC2)cc1 | -19.7% (active)
COc1ccc(C2N(c3ccc(Br)cc3)N=C(C(C)=O)N2[C@H]2[C@H](OC(C)=O)O[C@H](COC(C)=O)[C@@H](OC(C)=O)[C@@H]2OC(C)=O)cc1 (stereo partly specified) | 68.9%
CN1C(=O)N(C)C2SC(N/N=C/c3cccs3)=NC21 (stereo unspecified) | 63.7%
Cc1cc(C)nc(/N=C(\N)Nc2ccc(S(=O)(=O)Nc3nc(C)cc(C)n3)cc2)n1 | 105%
O=C(Cc1ccc2c(c1)CN(C1CCC(=O)NC1=O)C2=O)NCCc1ccccc1 (stereo unspecified) | 45.8%
CCNCCCn1c2c(c3cc(OC)c(OC)cc3c1=O)C(=O)c1cc3c(nc1-2)OCO3 | 98.3%

SMILES | growth
O=C(CNc1nc(-c2ccccc2)cs1)Nc1ccc(Cl)cc1[N+](=O)[O-] | 0.433% (active)
Cc1ccc2nc(-c3ccc(-c4nnc(SCC(=O)Nc5ccc(Cl)cc5)o4)cc3)[nH]c2c1 | 38.1%
Cc1ccc(C(=O)NNC(=O)CSc2nc3ccccc3c(=O)[nH]2)cc1 | 107%
CN(C)CCNC(=O)OCCCCOc1cc(O)c2c(=O)cc(-c3ccccc3)oc2c1 | 0.634% (active)
CCCCSc1nc(Nc2ccc(/C(C)=N/NC(N)=S)cc2)c(C#N)c(-c2ccccc2)n1 | 48.8%
O=c1[nH]c2ccccc2cc1CSc1ccc(Nc2nccc(-c3ccc4c(c3)OCO4)n2)cc1 | 89.4%
COc1cc2oc(-c3cccc(C(=O)Nc4ccc(Cl)cc4)c3)cc(=O)c2c(OCCNC(=O)CNC(=O)OC(C)(C)C)c1OC | 83.9%
Cc1ccc2nc(-c3ccc(-c4nnc(SCC(=O)Nc5ccc(Br)cc5)o4)cc3)[nH]c2c1 | 74.7%
COc1ccc(CN2[C@@H](C(=O)NCc3ccc(C(=O)NO)cc3)Cc3c([nH]c4ccccc34)[C@@H]2C)cc1 | 16.5%
O=C(CNc1nc(-c2ccccc2)cs1)Nc1cccc(Cl)c1 | 52.5%
NS(=O)(=O)c1ccc(NC(=O)CSc2ccc(-c3ccc(Cl)cc3)nn2)c(Br)c1 | 94.6%
Clc1ccc2c(N/N=C/c3c[nH]c4ccc(Br)cc34)ccnc2c1 | -67.2% (active)
Cc1ccc(-c2ccc(SCC(=O)Nc3ccc(S(N)(=O)=O)cc3Br)nn2)cc1 | 84.7%
CC(=O)Nc1ccc(-c2cn(-c3cccc(C(=O)Nc4cccc(OC(F)(F)F)c4)c3)nn2)cn1 | 111%
CCOC(=O)N/C(=C1/OCCN1C)[P+](c1ccccc1)(c1ccccc1)c1ccccc1 | 92.1%
O=C(NO)c1ccc(CNc2nc(-c3ccccc3)c3ccccc3n2)cc1 | -17.2% (active)
Cc1cc(C)nc(NS(=O)(=O)c2ccc(N/C(N)=N/c3nccc(-c4cccs4)n3)cc2)n1 | 117%
COc1cnc2c(c1)C(=O)c1c-2n(CCCNCCO)c(=O)c2cc(OC)c(OC)cc12 | 101%
